PubChem BioAssay AID1159580 (chemical genetic matrix, 2015)
Values joined by “and” are separate entries in the source; they are usually repeats but may differ in a detail not shown here. Identical values can stand only once. In all, about 5,500 compounds went through this assay and about 2,000 (36%) were called active. Roughly 18% stayed inconclusive and do not appear here. Rule as the data show it: active = normalized growth mostly below about 0.91 (no sharp cut-off); inconclusive = no clear call, values can overlap the other calls; inactive = mostly above about 0.92. This is one part of the list.

Assay: chemical genetic growth profiling, strain panel (AID 1159580);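 also: tested at 20 µM; growth read once vehicle control cultures reached saturation at 30 °C; 1 = growth at the plate median or of vehicle wells; lower values mean less growth of the strain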
Settings: S. cerevisiae deletion strains, growth OD
[1] = locus YAL013W, strain DEP1, hits give low values
[2] = locus YMR307W, strain GAS1, hits give low values
[3] = locus YNL322C, strain KRE1, hits give low values

Measured: normalized growth

NC(N)=N[C@@H](CCC(=O)O)C(=O)O
inactive: [1] 1.03 | locus YAL040C, strain CLN3, hits give low values 1.09 | locus YCL061C, strain MRC1 (second series), hits give low values 1.01 | locus YDR363W, strain ESC2, hits give low values 1.02 | locus YER002W, strain NOP16, hits give low values 1 | [2] 1.01 | locus YNL128W, strain TEP1, hits give low values 1 | locus YNL153C, strain GIM3, hits give low values 1.02 | locus YNL175C, strain NOP13, hits give low values 1.01 | locus YNL197C, strain WHI3, hits give low values 1.02 | locus YNL224C, strain SQS1, hits give low values 1 | [3] 1.02 | locus YOR083W, strain WHI5 (second series), hits give low values 1.04

C[N+]1(C)C2CC[C@H]1CC(OC(=O)C(O)c1ccccc1)C2 (stereo partly drawn)
inactive: [1] 0.996 | locus YAL021C, strain ccr4, hits give low values 1.02 | locus YAL026C, strain drs2, hits give low values 1 | locus YAL030W, strain snc1, hits give low values 0.999 | locus YBL061C, strain skt5, hits give low values 1 | locus YBR009C, strain hhf1, hits give low values 0.996 | locus YBR021W, strain FUR4, hits give low values 0.985 | locus YBR023C, strain chs3, hits give low values 0.992 | locus YBR171W, strain sec66, hits give low values 1 | locus YBR229C, strain ROT2, hits give low values 0.996 | locus YBR231C, strain swc5, hits give low values 1 | locus YBR279W, strain paf1, hits give low values 1.01 | locus YCL011C, strain gbp2, hits give low values 0.984 | locus YCL016C, strain dcc1, hits give low values 0.971 | locus YCL029C, strain bik1, hits give low values 0.995 | locus YCL061C, strain MRC1, hits give low values 0.998 | locus YCL069W, strain vba3, hits give low values 0.996 | locus YCR088W, strain abp1, hits give low values 0.993 | locus YDL005C, strain med2, hits give low values 0.991 | locus YDL035C, strain GPR1, hits give low values 0.993 | locus YDL040C, strain nat1, hits give low values 0.997 | locus YDL074C, strain BRE1, hits give low values 1.01 | locus YDL101C, strain DUN1, hits give low values 0.996 | locus YDL134C, strain PPH21, hits give low values 1.01 | locus YDL185W, strain tfp1, hits give low values 1.01 | locus YDL192W, strain arf1, hits give low values 1.02 | locus YDR001C, strain nth1, hits give low values 0.993 | locus YDR069C, strain doa4, hits give low values 1.02 | locus YDR101C, strain arx1, hits give low values 0.976 | locus YDR137W, strain rgp1, hits give low values 0.992 | locus YDR159W, strain sac3, hits give low values 1.03 | locus YDR162C, strain NBP2, hits give low values 0.997 | locus YDR195W, strain ref2 1.01 | locus YDR297W, strain sur2, hits give low values 1 | locus YDR318W, strain mcm21, hits give low values 1.02 | locus YDR334W, strain swr1, hits give low values 1 | locus YDR335W, strain msn5, hits give low values 1 | locus YDR388W, hits give low values 1.01 | locus YDR392W, strain spt3, hits give low values 0.94 | locus YDR502C, strain sam2, hits give low values 1.02 | locus YEL003W, strain gim4, hits give low values 1.01 | locus YEL037C, strain rad23, hits give low values 1 | locus YEL061C, strain CIN8 (second series), hits give low values 1 | locus YEL061C, strain CIN8, hits give low values 0.995 | locus YER015W, strain faa2, hits give low values 1 | locus YER016W, strain bim1, hits give low values 1.01 | locus YER110C, hits give low values 1.02 | locus YER111C, strain swi4, hits give low values 0.997 | locus YER155C, strain BEM2 (second series), hits give low values 1 | locus YER155C, strain BEM2, hits give low values 0.988 | locus YER167W, strain BCK2, hits give low values 0.977 | locus YFR010W, strain ubp6, hits give low values 1 | locus YGL078C, strain dbp3, hits give low values 1.03 | locus YGL086W, strain mad1, hits give low values 1 | locus YGL167C, strain pmr1, hits give low values 1.01 | locus YGL173C, strain kem1, hits give low values 1.01 | locus YGL227W, strain vid30, hits give low values 0.988 | locus YGL240W, strain doc1, hits give low values 1.01 | locus YGL248W, strain PDE1, hits give low values 0.999 | locus YGL253W, strain hxk2, hits give low values 1 | locus YGR135W, strain pre9, hits give low values 1.04 | locus YGR229C, strain SMI1, hits give low values 0.976 | locus YGR252W, strain gcn5, hits give low values 1.03 | locus YHR013C, strain ard1, hits give low values 0.999 | locus YHR027C, strain rpn1, hits give low values 1.01 | locus YHR030C, strain SLT2, hits give low values 0.978 and 0.976 | locus YHR079C, strain IRE1 (second series), hits give low values 1.01 | locus YHR079C, strain IRE1, hits give low values 0.967 | locus YHR094C, strain hxt1, hits give low values 1.01 | locus YHR129C, strain ARP1, hits give low values 1.01 | locus YHR142W, strain chs7, hits give low values 0.973 | locus YHR200W, strain rpn10, hits give low values 1.02 | locus YIL066C, strain RNR3, hits give low values 0.999 | locus YIL073C, strain SPO22, hits give low values 1.05 | locus YIL125W, strain kgd1, hits give low values 0.995 | locus YIR030C, strain dcg1, hits give low values 1.01 | locus YJL092W, strain hpr5, hits give low values 0.995 | locus YJL095W, strain BCK1 (second series), hits give low values 0.999 | locus YJL095W, strain BCK1, hits give low values 1.01 and 0.993 | locus YJL115W, strain asf1, hits give low values 0.987 | locus YJL129C, strain trk1, hits give low values 1.01 | locus YJL134W, strain LCB3, hits give low values 0.989 | locus YJL154C, strain vps35, hits give low values 0.993 | locus YJL164C, strain tpk1, hits give low values 1 | locus YJL166W, strain qcr8, hits give low values 0.999 | locus YJL168C, strain set2, hits give low values 1.01 | locus YJL187C, strain SWE1 (second series), hits give low values 1 | locus YJL187C, strain SWE1, hits give low values 1 | locus YJR043C, strain POL32, hits give low values 1 | locus YJR066W, strain TOR1, hits give low values 0.928 | locus YKL009W, strain mrt4, hits give low values 1.01 | locus YKL068W, hits give low values 1 | locus YKL085W, strain MDH1 (second series), hits give low values 1 | locus YKL085W, strain MDH1, hits give low values 1 | locus YKL160W, strain elf1, hits give low values 1 | locus YKL190W, strain CNB1, hits give low values 0.985 | locus YKR001C, strain vps1, hits give low values 0.996 | locus YKR026C, strain gcn3, hits give low values 0.999 | locus YKR091W, strain srl3, hits give low values 0.997 | locus YLL001W, strain dnm1, hits give low values 0.98 | locus YLL026W, hits give low values 0.999 | locus YLL041C, strain sdh2, hits give low values 1 | locus YLR027C, strain aat2, hits give low values 1 | locus YLR039C, strain RIC1, hits give low values 0.967 | locus YLR058C, strain SHM2, hits give low values 1.01 | locus YLR102C, strain apc9, hits give low values 1.02 | locus YLR113W, strain HOG1, hits give low values 1 | locus YLR221C, strain rsa3, hits give low values 0.955 | locus YLR258W, strain gsy2, hits give low values 0.983 | locus YLR262C, strain YPT6 (second series), hits give low values 1 | locus YLR262C, strain YPT6, hits give low values 0.977 | locus YLR268W, strain sec22, hits give low values 1.03 | locus YLR320W, strain mms22, hits give low values 0.978 | locus YLR330W, strain CHS5, hits give low values 1 | locus YLR342W, strain FKS1 (second series), hits give low values 1 | locus YLR342W, strain FKS1, hits give low values 1 | locus YLR357W, strain rsc2, hits give low values 1.01 | locus YLR370C, strain arc18, hits give low values 0.993 | locus YLR371W, strain rom2, hits give low values 1 | locus YLR384C, strain iki3, hits give low values 0.994 | locus YLR418C, strain cdc73, hits give low values 1.05 | locus YML016C, strain PPZ1, hits give low values 1.01 | locus YML032C, strain rad52, hits give low values 0.999 | locus YML120C, strain ndi1, hits give low values 0.964 | locus YML124C, strain tub3, hits give low values 1.01 | locus YMR058W, strain fet3, hits give low values 1.01 | locus YMR078C, strain ctf18, hits give low values 1.03 | locus YMR125W, strain sto1, hits give low values 0.996 | locus YMR129W, hits give low values 0.999 | locus YMR205C, strain PFK2, hits give low values 0.992 | locus YMR223W, strain ubp8, hits give low values 1.02 | locus YMR231W, strain pep5, hits give low values 1 | [2] 0.983 | locus YNL067W, strain RPL9B, hits give low values 0.995 | locus YNL071W, strain lat1, hits give low values 1 | locus YNL183C, strain NPR1, hits give low values 0.956 | locus YNL209W, strain ssb2, hits give low values 1 | locus YNL233W, strain BNI4, hits give low values 1 | locus YNL248C, strain rpa49, hits give low values 1 | locus YNL250W, strain rad50, hits give low values 1.02 | locus YNL271C, strain bni1, hits give low values 1.02 | locus YNL298W, strain CLA4, hits give low values 1.03 | locus YNL307C, strain MCK1, hits give low values 1.02 | locus YNL322C, strain KRE1 (second series), hits give low values 0.991 | [3] 0.998 | locus YNR049C, strain mso1, hits give low values 1.01 | locus YNR052C, strain pop2, hits give low values 1.02 | locus YOL012C, strain htz1 1.26 | locus YOL147C, strain pex11, hits give low values 1.02 | locus YOR001W, strain rrp6, hits give low values 1.03 | locus YOR061W, strain CKA2, hits give low values 1.01 | locus YOR069W, strain VPS5, hits give low values 0.987 | locus YOR070C, strain gyp1, hits give low values 0.999 | locus YOR080W, strain dia2, hits give low values 0.994 | locus YOR083W, strain WHI5, hits give low values 1 | locus YOR106W, strain vam3, hits give low values 1 | locus YOR136W, strain idh2, hits give low values 1.02 | locus YOR144C, strain elg1, hits give low values 1.01 | locus YOR184W, strain ser1, hits give low values 1.03 | locus YOR231W, strain MKK1, hits give low values 0.983 | locus YOR265W, strain rbl2, hits give low values 0.996 | locus YOR270C, strain vph1, hits give low values 1.01 | locus YOR290C, strain snf2, hits give low values 0.966 | locus YOR316C, strain cot1, hits give low values 1.02 | locus YPL051W, strain arl3, hits give low values 1.01 | locus YPL055C, strain LGE1, hits give low values 0.985 | locus YPL078C, strain atp4, hits give low values 1 | locus YPL106C, strain sse1, hits give low values 0.99 | locus YPL240C, strain hsp82, hits give low values 0.997 | locus YPL256C, strain CLN2, hits give low values 0.982 | locus YPR119W, strain clb2, hits give low values 1.01 | locus YPR141C, strain kar3, hits give low values 1.02 | locus YPR163C, strain tif3, hits give low values 1.02 | locus YPR167C, strain met16, hits give low values 1.02 | strain wtn01, hits give low values 1.03
